In all, about 5,500 compounds went through this assay and about 2,000 (36%) were called active. Another 18% or so got no clear call; they are omitted. No stated cut-off is given here; in the data, active means normalized growth mostly below about 0.91 (no sharp cut-off); inconclusive means no clear call, values can overlap the other calls; inactive means mostly above about 0.92. This is one part of the list.
Assay: chemical genetic growth profiling, strain panel (AID 1159580);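 further: tested at 20 µM; growth read once vehicle control cultures reached saturation at 30 °C; 1 = growth at the plate median or of vehicle wells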
Settings: S. cerevisiae deletion strains, growth OD

Measured: normalized growth

CC12CCC(O)CC1CCC1C2[C@H](O)CC2(C)C(C3=CC(=O)OC3)CCC12O (stereo partly drawn)
inactive: locus YBR021W, strain FUR4, stronger effect = lower value 1.02 | locus YBR229C, strain ROT2, stronger effect = lower value 1.03 | locus YCL029C, strain bik1, stronger effect = lower value 1.01 | locus YDL035C, strain GPR1, stronger effect = lower value 1.07 | locus YDL074C, strain BRE1, stronger effect = lower value 1.08 | locus YDL101C, strain DUN1, stronger effect = lower value 1.02 | locus YDL185W, strain tfp1, stronger effect = lower value 0.995 | locus YDL192W, strain arf1, stronger effect = lower value 1.01 | locus YDR101C, strain arx1, stronger effect = lower value 1.02 | locus YDR162C, strain NBP2, stronger effect = lower value 1.03 | locus YDR318W, strain mcm21, stronger effect = lower value 0.998 | locus YDR388W, stronger effect = lower value 0.983 | locus YDR502C, strain sam2, stronger effect = lower value 1 | locus YER110C, stronger effect = lower value 0.988 | locus YER155C, strain BEM2, stronger effect = lower value 1.01 | locus YER167W, strain BCK2, stronger effect = lower value 1.04 | locus YGL078C, strain dbp3, stronger effect = lower value 1 | locus YGL086W, strain mad1, stronger effect = lower value 0.992 | locus YGL248W, strain PDE1, stronger effect = lower value 1.02 | locus YGR135W, strain pre9, stronger effect = lower value 0.976 | locus YGR252W, strain gcn5, stronger effect = lower value 0.954 | locus YHR079C, strain IRE1 (second series), stronger effect = lower value 0.992 | locus YHR094C, strain hxt1, stronger effect = lower value 0.984 | locus YHR129C, strain ARP1, stronger effect = lower value 1.02 | locus YHR200W, strain rpn10, stronger effect = lower value 0.999 | locus YIL066C, strain RNR3, stronger effect = lower value 1.04 | locus YIL073C, strain SPO22, stronger effect = lower value 1.06 | locus YIL125W, strain kgd1, stronger effect = lower value 0.996 | locus YIR030C, strain dcg1, stronger effect = lower value 0.986 | locus YJL095W, strain BCK1, stronger effect = lower value 1.03 | locus YJL134W, strain LCB3, stronger effect = lower value 1.01 | locus YJL168C, strain set2, stronger effect = lower value 0.992 | locus YJL187C, strain SWE1 (second series), stronger effect = lower value 1.01 | locus YJR043C, strain POL32, stronger effect = lower value 1.06 | locus YJR075W, strain HOC1, stronger effect = lower value 1.03 | locus YKL009W, strain mrt4, stronger effect = lower value 1.06 | locus YKL068W, stronger effect = lower value 1 | locus YKL085W, strain MDH1 (second series), stronger effect = lower value 1 | locus YKL085W, strain MDH1, stronger effect = lower value 1 | locus YKL190W, strain CNB1, stronger effect = lower value 1.02 | locus YKR001C, strain vps1, stronger effect = lower value 1.01 | locus YLR039C, strain RIC1, stronger effect = lower value 1.1 | locus YLR058C, strain SHM2, stronger effect = lower value 1.03 | locus YLR102C, strain apc9, stronger effect = lower value 0.994 | locus YLR262C, strain YPT6, stronger effect = lower value 1.16 | locus YLR268W, strain sec22, stronger effect = lower value 1.01 | locus YLR371W, strain rom2, stronger effect = lower value 0.991 | locus YLR418C, strain cdc73, stronger effect = lower value 0.957 | locus YML016C, strain PPZ1, stronger effect = lower value 1.02 | locus YML032C, strain rad52, stronger effect = lower value 1 | locus YML124C, strain tub3, stronger effect = lower value 1 | locus YMR078C, strain ctf18, stronger effect = lower value 1 | locus YMR223W, strain ubp8, stronger effect = lower value 0.983 | locus YMR263W, strain SAP30, stronger effect = lower value 1.02 | locus YMR307W, strain GAS1, stronger effect = lower value 1.08 | locus YNL067W, strain RPL9B, stronger effect = lower value 1.01 | locus YNL153C, strain GIM3, stronger effect = lower value 1.03 | locus YNL233W, strain BNI4, stronger effect = lower value 1.03 | locus YNL250W, strain rad50, stronger effect = lower value 0.986 | locus YNL271C, strain bni1, stronger effect = lower value 0.995 | locus YNL298W, strain CLA4, stronger effect = lower value 1.02 | locus YNL307C, strain MCK1, stronger effect = lower value 0.987 | locus YNR052C, strain pop2, stronger effect = lower value 0.991 | locus YOL012C, strain htz1 0.714 | locus YOL147C, strain pex11, stronger effect = lower value 0.991 | locus YOR061W, strain CKA2, stronger effect = lower value 1.06 | locus YOR069W, strain VPS5, stronger effect = lower value 1.01 | locus YOR136W, strain idh2, stronger effect = lower value 1.01 | locus YOR144C, strain elg1, stronger effect = lower value 0.998 | locus YOR184W, strain ser1, stronger effect = lower value 1.05 | locus YOR316C, strain cot1, stronger effect = lower value 0.995 | locus YPL055C, strain LGE1, stronger effect = lower value 1.07 | locus YPL241C, strain CIN2, stronger effect = lower value 1.01 | locus YPR119W, strain clb2, stronger effect = lower value 0.994 | locus YPR141C, strain kar3, stronger effect = lower value 0.982 | locus YPR163C, strain tif3, stronger effect = lower value 0.998 | locus YPR167C, strain met16, stronger effect = lower value 0.993 | strain wtn01, stronger effect = lower value 1.01
